Reference: PubChem BioAssay
Active and inactive are the calls of the source.

Columns and labels:
[1] = tested on: PRMT1 (protein arginine N-methyltransferase 1); assay: PRMT1 binders on small-molecule microarrays, primary screen, biochemical, small-molecule microarray, 635 nm fluorescence (AID 1088); conditions: small-molecule microarray binding, higher = more signal;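 also: binding of Prmt1 protein to compounds spotted on small-molecule microarray slides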
[2] = yeast growth modulation, basal conditions, primary screen, YJM789 clinical isolate, OD600, 24 h (AID 1089);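 also: growth of clinical yeast isolate S. cerevisiae YJM 789 seeded 1000 cells per well; test concentration not given here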; conditions: S. cerevisiae YJM789 growth, higher = more signal, called active from +8 up or from −8 down
[3] = fission yeast growth modulation, primary screen, strain 972, OD600, 24 h, no modulator (AID 1090);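 also: basal condition with compound alone and no growth modifier present; test concentration not given here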; conditions: S. pombe 972 growth, higher = more signal, called active from +8 up or from −8 down
[4] = S. cerevisiae growth modulation with rapamycin, primary screen, strain BY4716, OD600, 96 h (AID 1091); conditions: higher = more signal, called active from +8 up or from −8 down; also: test concentration not given here
[5] = target: Torsin-1A-interacting protein 2 (Homo sapiens) (UniProt Q8NFQ8); assay: LULL1 binders on small-molecule microarray, primary screen, cell lysate, human LULL1 lysate, 635/667 nm fluorescence (AID 1092); conditions: hLULL1 lysate binding, 635 nm fluorescence, higher = more signal;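 also: probe is lysate of COS7 cells overexpressing human LULL1; score merges per-feature 667 nm fluorescence with signal-to-noise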
Chain of Torsin-1A-interacting protein 2 (Homo sapiens) (Q8NFQ8 whole entry, looked up): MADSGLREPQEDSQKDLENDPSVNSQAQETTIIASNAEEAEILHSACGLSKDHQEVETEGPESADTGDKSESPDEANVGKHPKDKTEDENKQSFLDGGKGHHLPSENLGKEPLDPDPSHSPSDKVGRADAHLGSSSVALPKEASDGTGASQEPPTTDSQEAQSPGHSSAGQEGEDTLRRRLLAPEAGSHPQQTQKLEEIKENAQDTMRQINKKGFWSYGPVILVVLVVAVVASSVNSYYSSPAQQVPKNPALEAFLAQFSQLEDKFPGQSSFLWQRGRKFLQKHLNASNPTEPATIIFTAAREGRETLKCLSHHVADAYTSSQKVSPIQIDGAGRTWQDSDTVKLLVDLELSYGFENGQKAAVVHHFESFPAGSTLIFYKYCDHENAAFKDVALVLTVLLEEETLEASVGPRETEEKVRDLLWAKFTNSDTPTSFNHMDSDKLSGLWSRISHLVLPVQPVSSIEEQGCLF

[6] = E. coli growth modulation, two-sided OD650, primary screen, E. coli filamentation project, strain DRC41, 24 h (AID 1093); conditions: OD650, 24 h, higher = more signal, called active from +8 up or from −8 down;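 also: MC1000 strain lacking acrAB efflux and sulA so SOS filamentation is blocked; test concentration not given here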
[7] = small-molecule microarray binders of probe aLefty2, primary screen, biochemical, biotinylated probe, 635/667 nm fluorescence (AID 1094); conditions: higher = more signal;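 also: score merges spot fluorescence near 667 nm with spot signal-to-noise ratio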
[8] = tested on: Noggin (protein binding on small-molecule microarray); assay: Noggin binders on small-molecule microarray, primary screen, biochemical, 635/667 nm fluorescence (AID 1095); conditions: 635 nm fluorescence, higher = more signal;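 also: score merges 667 nm feature fluorescence with signal to noise over triplicate slides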
[9] = target: Neurogenic locus notch homolog protein 3 (Homo sapiens) (UniProt Q9UM47); assay: NOTCH3 binders on small-molecule microarray, primary screen, biochemical, 635/667 nm fluorescence (AID 1096); conditions: NOTCH3 binding, 635 nm fluorescence, higher = more signal
Chain of Neurogenic locus notch homolog protein 3 (Homo sapiens) (Q9UM47 whole entry, looked up): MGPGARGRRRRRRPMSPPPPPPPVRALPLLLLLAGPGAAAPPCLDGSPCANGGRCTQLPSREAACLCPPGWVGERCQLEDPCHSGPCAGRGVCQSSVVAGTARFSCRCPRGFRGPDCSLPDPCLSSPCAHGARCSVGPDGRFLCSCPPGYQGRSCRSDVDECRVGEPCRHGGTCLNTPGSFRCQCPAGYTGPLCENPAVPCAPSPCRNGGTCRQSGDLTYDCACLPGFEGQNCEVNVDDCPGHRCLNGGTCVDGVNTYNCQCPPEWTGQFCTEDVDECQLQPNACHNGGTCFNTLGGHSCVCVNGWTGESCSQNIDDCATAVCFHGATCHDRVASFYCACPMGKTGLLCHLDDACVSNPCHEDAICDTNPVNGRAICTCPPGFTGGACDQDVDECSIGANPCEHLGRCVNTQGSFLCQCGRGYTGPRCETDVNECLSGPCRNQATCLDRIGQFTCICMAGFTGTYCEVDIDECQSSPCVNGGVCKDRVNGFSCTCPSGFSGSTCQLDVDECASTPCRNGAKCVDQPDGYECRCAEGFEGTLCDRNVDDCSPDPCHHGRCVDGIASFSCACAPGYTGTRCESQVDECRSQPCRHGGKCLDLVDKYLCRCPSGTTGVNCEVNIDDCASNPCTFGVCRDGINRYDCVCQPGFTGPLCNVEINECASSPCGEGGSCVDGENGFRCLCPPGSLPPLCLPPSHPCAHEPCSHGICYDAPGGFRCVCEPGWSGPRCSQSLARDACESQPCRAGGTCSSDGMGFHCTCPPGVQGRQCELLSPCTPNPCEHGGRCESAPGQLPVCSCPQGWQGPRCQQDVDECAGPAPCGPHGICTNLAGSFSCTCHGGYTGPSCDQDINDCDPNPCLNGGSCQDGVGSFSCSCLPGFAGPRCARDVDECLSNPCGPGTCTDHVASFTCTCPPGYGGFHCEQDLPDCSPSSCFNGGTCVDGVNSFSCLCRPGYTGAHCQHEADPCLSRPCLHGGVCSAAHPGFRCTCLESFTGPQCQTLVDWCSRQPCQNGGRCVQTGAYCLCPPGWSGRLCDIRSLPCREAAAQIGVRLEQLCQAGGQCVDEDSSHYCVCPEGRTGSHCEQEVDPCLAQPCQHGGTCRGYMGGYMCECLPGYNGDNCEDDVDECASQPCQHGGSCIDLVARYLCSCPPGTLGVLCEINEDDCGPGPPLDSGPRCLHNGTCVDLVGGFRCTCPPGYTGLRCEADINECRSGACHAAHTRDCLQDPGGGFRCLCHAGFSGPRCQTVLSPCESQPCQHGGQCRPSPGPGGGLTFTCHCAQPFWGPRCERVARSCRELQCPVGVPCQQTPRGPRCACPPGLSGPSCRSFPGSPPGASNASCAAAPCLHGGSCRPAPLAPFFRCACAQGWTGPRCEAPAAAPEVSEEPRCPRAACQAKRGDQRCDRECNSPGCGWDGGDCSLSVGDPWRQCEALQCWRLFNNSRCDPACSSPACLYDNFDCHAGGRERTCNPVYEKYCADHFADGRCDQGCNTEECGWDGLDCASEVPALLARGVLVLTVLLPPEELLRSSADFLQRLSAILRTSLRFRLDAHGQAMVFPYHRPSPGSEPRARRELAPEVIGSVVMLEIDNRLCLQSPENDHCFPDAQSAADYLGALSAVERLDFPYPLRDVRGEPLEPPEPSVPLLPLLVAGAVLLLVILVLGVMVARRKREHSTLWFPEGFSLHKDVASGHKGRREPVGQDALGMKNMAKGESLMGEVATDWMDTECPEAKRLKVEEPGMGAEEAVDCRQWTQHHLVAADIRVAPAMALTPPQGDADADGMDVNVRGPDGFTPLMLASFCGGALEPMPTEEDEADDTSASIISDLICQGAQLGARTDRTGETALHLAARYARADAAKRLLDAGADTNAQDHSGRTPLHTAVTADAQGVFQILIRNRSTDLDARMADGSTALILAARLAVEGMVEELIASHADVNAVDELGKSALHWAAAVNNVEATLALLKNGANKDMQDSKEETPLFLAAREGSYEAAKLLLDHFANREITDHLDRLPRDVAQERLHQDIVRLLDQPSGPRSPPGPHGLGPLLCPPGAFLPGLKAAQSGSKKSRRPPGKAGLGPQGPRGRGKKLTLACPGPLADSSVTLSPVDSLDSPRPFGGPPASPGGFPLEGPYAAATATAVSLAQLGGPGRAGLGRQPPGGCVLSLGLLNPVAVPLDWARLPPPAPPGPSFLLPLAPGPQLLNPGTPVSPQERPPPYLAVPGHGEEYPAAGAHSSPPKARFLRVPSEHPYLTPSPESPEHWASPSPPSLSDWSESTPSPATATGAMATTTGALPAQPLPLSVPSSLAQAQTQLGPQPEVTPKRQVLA

[10] = small-molecule microarray binders of probe aEGFR, primary screen, biochemical, biotinylated probe, 635/667 nm fluorescence (AID 1097); conditions: higher = more signal;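 also: probe is a biotinylated anti-EGFR antibody binding compounds printed on slides; score combines fluorescence near 667 nm and signal to noise of each spot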
[11] = tested on: Plasmodium falciparum Sir2 (PF13_0152, Sir2A); assay: pfSir2 binders on small-molecule microarrays, primary screen, biochemical, small-molecule microarray, 635 nm fluorescence (AID 1098); conditions: small-molecule microarray binding, fluorescence 635 nm; higher = more signal;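 also: score merges spot fluorescence intensity with its signal-to-noise ratio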
[12] = small-molecule microarray binders of probe aDKK1, primary screen, biochemical, biotinylated probe, 635/667 nm fluorescence (AID 1099); conditions: higher = more signal;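 also: score merges 667nm spot fluorescence with signal to noise across triplicate slides; reference of the scale not given here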
[13] = small-molecule microarray binders of probe aCHRDL2, primary screen, biochemical, biotinylated probe, 635/667 nm fluorescence (AID 1100); conditions: higher = more signal
[14] = splicing luciferase reporter signal modulators, primary screen, spliceosome inhibition project, cell-based, HEK293, splice +/- reporter (AID 1101); conditions: luminescence, 24 h, higher = more signal, called active from +8 up or from −8 down;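 also: HEK293 cells carrying a splicing-competent luciferase reporter gene; test concentration not given here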
[15] = target: Fibroblast growth factor 10 (Homo sapiens) (UniProt O15520); assay: FGF10 binders on small-molecule microarrays, primary screen, biochemical, small-molecule microarray, 635 nm fluorescence (AID 1102); conditions: FGF10 binding, fluorescence 635 nm, higher = more signal
Chain of Fibroblast growth factor 10 (Homo sapiens) (O15520 whole entry, looked up): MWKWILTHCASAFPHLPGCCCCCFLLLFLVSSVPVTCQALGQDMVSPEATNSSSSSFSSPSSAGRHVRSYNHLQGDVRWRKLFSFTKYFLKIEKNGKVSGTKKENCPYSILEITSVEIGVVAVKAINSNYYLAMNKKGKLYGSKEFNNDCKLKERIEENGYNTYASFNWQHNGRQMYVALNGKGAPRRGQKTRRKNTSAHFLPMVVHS

[16] = tested on: glycogen synthase kinase-3 (GSK3A per assay name; protocol says GSK3B); assay: GSK3 binders on small-molecule microarrays, primary screen, biochemical, small-molecule microarray, 635 nm fluorescence, GSK3A (AID 1103); conditions: small-molecule microarray binding, fluorescence 635 nm; higher = more signal; also: the record names both GSK3A and GSK3B
[17] = target: Epidermal growth factor receptor (Homo sapiens) (UniProt P00533); assay: EGFR binders on small-molecule microarrays, primary screen, biochemical, small-molecule microarray, 635 nm fluorescence (AID 1104); conditions: EGFR binding, higher = more signal;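 also: score merges 667 nm emission intensity with spot signal to noise over triplicate slides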
Chain of Epidermal growth factor receptor (Homo sapiens) (P00533 whole entry, looked up): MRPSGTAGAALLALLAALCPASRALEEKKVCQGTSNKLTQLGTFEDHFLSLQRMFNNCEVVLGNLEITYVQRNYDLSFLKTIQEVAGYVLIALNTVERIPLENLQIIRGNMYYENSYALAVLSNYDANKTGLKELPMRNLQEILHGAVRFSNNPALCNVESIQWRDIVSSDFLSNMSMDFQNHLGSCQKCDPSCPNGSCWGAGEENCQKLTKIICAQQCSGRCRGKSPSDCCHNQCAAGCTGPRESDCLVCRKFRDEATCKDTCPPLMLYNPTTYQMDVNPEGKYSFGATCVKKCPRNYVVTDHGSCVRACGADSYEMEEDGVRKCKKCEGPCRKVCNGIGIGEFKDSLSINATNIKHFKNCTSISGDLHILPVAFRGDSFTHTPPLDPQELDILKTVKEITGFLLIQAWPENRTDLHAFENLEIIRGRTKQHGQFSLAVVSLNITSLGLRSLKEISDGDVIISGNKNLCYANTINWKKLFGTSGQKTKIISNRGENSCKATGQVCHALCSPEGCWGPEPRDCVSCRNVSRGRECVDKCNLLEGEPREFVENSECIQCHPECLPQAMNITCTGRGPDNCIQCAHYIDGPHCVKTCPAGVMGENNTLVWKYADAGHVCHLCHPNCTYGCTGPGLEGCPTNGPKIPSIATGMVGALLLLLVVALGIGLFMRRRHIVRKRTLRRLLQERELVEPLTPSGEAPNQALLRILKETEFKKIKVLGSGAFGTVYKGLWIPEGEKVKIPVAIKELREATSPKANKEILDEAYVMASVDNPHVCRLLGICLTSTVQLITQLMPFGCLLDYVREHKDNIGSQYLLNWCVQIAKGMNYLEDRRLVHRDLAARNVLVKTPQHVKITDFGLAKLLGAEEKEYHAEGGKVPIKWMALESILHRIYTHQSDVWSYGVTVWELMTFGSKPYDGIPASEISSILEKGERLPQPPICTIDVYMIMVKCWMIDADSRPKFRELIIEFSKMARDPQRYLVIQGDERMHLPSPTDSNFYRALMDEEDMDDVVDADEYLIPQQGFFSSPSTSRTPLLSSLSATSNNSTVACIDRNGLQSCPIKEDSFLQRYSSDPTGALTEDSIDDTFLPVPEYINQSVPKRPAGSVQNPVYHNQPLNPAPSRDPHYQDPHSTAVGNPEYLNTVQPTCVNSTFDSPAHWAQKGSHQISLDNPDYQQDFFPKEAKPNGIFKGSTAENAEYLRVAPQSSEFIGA

[18] = target: Follistatin-related protein 3 (Homo sapiens) (UniProt O95633); assay: FSTL3 binders on small-molecule microarrays, primary screen, biochemical, small-molecule microarray, 635 nm fluorescence (AID 1105); conditions: FSTL3 binding, higher = more signal;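 also: score merges emission near 667 nm and signal to noise per printed spot across three slides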
Chain of Follistatin-related protein 3 (Homo sapiens) (O95633 whole entry, looked up): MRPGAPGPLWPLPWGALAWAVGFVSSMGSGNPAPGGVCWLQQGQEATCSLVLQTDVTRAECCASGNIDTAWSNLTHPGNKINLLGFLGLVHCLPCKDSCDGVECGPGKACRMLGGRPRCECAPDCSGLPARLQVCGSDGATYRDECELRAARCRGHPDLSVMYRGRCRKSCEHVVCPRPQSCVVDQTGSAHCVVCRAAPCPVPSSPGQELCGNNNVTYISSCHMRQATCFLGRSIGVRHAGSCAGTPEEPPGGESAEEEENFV

[19] = target: Dickkopf-related protein 1 (Homo sapiens) (UniProt O94907); assay: DKK1 binders on small-molecule microarrays, primary screen, biochemical, small-molecule microarray, 635 nm fluorescence scan (AID 1106); conditions: DKK1 binding, higher = more signal;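 also: score merges emission near 667 nm with signal to noise over three replicate slides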
Chain of Dickkopf-related protein 1 (Homo sapiens) (O94907 whole entry, looked up): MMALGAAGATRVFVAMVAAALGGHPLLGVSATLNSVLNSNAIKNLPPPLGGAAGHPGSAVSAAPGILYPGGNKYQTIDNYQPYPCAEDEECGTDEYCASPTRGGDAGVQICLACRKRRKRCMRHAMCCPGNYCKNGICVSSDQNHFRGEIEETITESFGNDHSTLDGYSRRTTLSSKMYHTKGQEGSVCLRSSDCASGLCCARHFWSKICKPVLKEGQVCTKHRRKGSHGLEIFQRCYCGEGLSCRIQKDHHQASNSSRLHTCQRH

[20] = tested on: Inhibin beta A chain (activin A); assay: INHBA (activin A) binders on microarrays, primary screen, biochemical, small-molecule microarray, 635 nm fluorescence scan (AID 1107); conditions: small-molecule microarray binding, higher = more signal;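 also: mouse activin A protein probed at 4.33 µg/mL on printed slides; score merges bound-protein fluorescence near 667 nm with spot signal-to-noise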

Row | Compound | composite z-score [1] | z-score [2] | z-score [3] | z-score [4] | composite z-score [5] | z-score [6] | composite z-score [7] | composite z-score [8] | composite z-score [9] | composite z-score [10] | composite z-score [11] | composite z-score [12] | composite z-score [13] | z-score [14] | composite z-score [15] | composite z-score [16] | composite z-score [17] | composite z-score [18] | composite z-score [19] | composite z-score [20]
1 | [N-]=[N+]=NCc1ccccc1[C@H]1OC(c2ccc(OCCCO)cc2)=N[C@@]1(CCS(=O)(=O)c1ccccc1)C(=O)N1CCOCC1 | 1.27 | 0.0373 (inactive) | 0.553 (inactive) | 2.23 (inactive) | 3.65 | 0.151 (inactive) | 0.663 | 0.346 | 1.1 | 0.302 | 1.26 | 1.19 | 1.31 | -0.0598 (inactive) | 1.17 | 0.239 | 0.267 | 1.13 | -0.0445 | 1
2 | CCOC(=O)C[C@H]1[C@H](OC(=O)Cc2ccc3c(c2)OCO3)[C@@H](NC(=O)c2ccc(-c3ccccc3)cc2)c2cc(OCCCO)ccc2N1C(=O)c1ccccc1 | 0.869 | 0.22 (inactive) | -0.661 (inactive) | 0.712 (inactive) | 1.81 | 1.96 (inactive) | -0.137 | 0.267 | 0.643 | 0.0027 | 0.377 | -0.0183 | -0.228 | -0.586 (inactive) | 0.602 | 0.367 | 0.457 | 0.612 | 0.247 | 0.235
3 | O=C1C2C=CC(C(O)c3cccs3)N(Nc3ccccc3F)C2C(=O)N1c1ccccc1 (stereo not given) | -0.441 | -0.471 (inactive) | 0.915 (inactive) | -0.867 (inactive) | 3.17 | 0.153 (inactive) | 0.0166 | -0.226 | 0.476 | -0.11 | 0.87 | 0.266 | 0.541 | -0.743 (inactive) | 0.092 | 0.308 | 0.0444 | 0.224 | -0.0382 | 0.804
4 | C=CCOC(=O)[C@H]1[C@@H]2C(=O)O[C@@H](c3ccccc3)[C@@H](c3ccccc3)N2[C@@H](c2ccc(OCCOC(=O)[C@@H]3C[C@@H]4C(=O)N5CCC[C@H]5C(=O)N4[C@@H]3c3ccc(O)cc3)cc2)[C@]12C(=O)Nc1ccccc12 | 1.53 | 0.821 (inactive) | 1.64 (inactive) | 3.79 (inactive) | 2.63 | 0.621 (inactive) | -0.0984 | 1.15 | 0.799 | -0.096 | 1.53 | -0.294 | 0.0807 | 0.109 (inactive) | 0.629 | 1.28 | 0.586 | 1.21 | 1.45 | -0.23
5 | CN1CCC(CCCO)=CC1c1ccc(CN2CCCC2)cc1 (stereo not given) | 1.54 | -1.05 (inactive) | -2.41 (inactive) | -0.763 (inactive) | 2.18 | -0.145 (inactive) | 0.36 | 1.72 | 1.07 | 0.337 | 0.988 | 0.331 | 0.756 | 0.873 (inactive) | 1.3 | 1.3 | 1.64 | 1.48 | 1.74 | 1.86
6 | COc1ccc(C(O)C2C=CC3C(=O)N(C)C(=O)C3N2Nc2ccccc2)cc1OCc1ccccc1 (stereo not given) | 1.49 | -4.02 (inactive) | 1.11 (inactive) | 0.317 (inactive) | 3.41 | -1.2 (inactive) | 0.287 | 0.102 | 0.742 | 0.0099 | 1.1 | 0.679 | 0.85 | 0.89 (inactive) | 0.868 | 0.841 | 0.165 | 0.814 | -0.0523 | 0.152
7 | CCOC(=O)C1=CC[C@@H](c2ccccc2Cl)N(S(=O)(=O)c2ccc(C)cc2)C1 | 0.98 | -2.37 (inactive) | 0.307 (inactive) | 0.661 (inactive) | 2.24 | -0.239 (inactive) | 0.264 | -0.434 | 1.04 | -0.178 | 1.17 | 0.342 | 0.928 | -1.97 (inactive) | 0.403 | 0.196 | -0.138 | 0.0633 | -0.794 | 0.304
8 | CCCNC(=O)[C@@H]1c2ccccc2C(=O)N(Cc2ccccc2)[C@H]1c1ccc(CO)cc1 | 0.577 | 0.288 (inactive) | -0.45 (inactive) | 0.633 (inactive) | 2.12 | -1.04 (inactive) | 0.0553 | -0.344 | 0.0163 | -0.152 | 0.405 | -0.0972 | 0.933 | 0.0373 (inactive) | -0.239 | 0.0282 | -0.592 | -0.637 | -0.744 | -0.217
9 | COCCOC(=O)N1C(=O)[C@@]2(c3ccccc31)[C@H](c1ccc(O)cc1)N1[C@H](c3ccccc3)[C@H](c3ccccc3)OC(=O)[C@H]1[C@@H]2C(=O)N1CCc2cc(OC)c(OC)cc2C1 | 1.54 | -1.36 (inactive) | 0.201 (inactive) | 1.3 (inactive) | 1.17 | -0.121 (inactive) | 0.0191 | 1.04 | 1.06 | 0.101 | 1.25 | 0.203 | 0.404 | -0.832 (inactive) | 1.36 | 0.92 | 0.869 | 1.03 | 0.84 | 0.451
10 | O=C1C2C=CC(C(O)c3ccc(-c4ccccc4)s3)N(n3cnnc3)C2C(=O)N1Cc1ccccc1 (stereo not given) | 0.147 | -0.466 (inactive) | -11.7 (active) | -0.0238 (inactive) | 1.77 | -0.485 (inactive) | -0.0823 | -0.0489 | 0.225 | -0.0716 | 0.633 | 0.0447 | 0.746 | -0.36 (inactive) | 0.0262 | -0.751 | -0.486 | -0.435 | -0.539 | 0.631
